From PubChem BioAssay AID430 (Sanford-Burnham Center for Chemical Genomics, 2006) come the findings set out here.

The campaign covered roughly 63,000 compounds. About 1,100 (1.7%) were called active. Cut-off read from the data, not from the text of the source: active = cytotoxicity above about 50%; inactive = the rest. What follows is part of a selection rich in actives, with near analogues and random picks from the rest. Potency and affinity values are given separately.

This experiment in a line: HPDE-C7 pancreatic duct cell viability loss – fluorescence, HTS (AID 430).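 Note: cells exposed to compound for 48 hours before viability readout; 0% = vehicle and 100% = reference cytotoxic drug.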 Conditions: HPDE-C7 pancreatic duct cells viability, at 10 µM, hits give high values.
Consider `O=C(Cn1cc2c(n1)CCCC2)NC1CCCCCC1`, for which the cytotoxicity is -9.2% (inactive).

As to `Cc1cccc2cc3c(N)c(C(=O)N4CCOCC4)sc3nc12`, the cytotoxicity is 67.6% (active). In the case of `COc1ccc2c(c1)sc1nc(-c3ccccc3)cn12`, the cytotoxicity is 53.2% (active). On to `Cc1ccc(-c2csc3ncnc(-n4nc(C)cc4N)c23)cc1`, for which the cytotoxicity is 0.5% (inactive). The result for `Cc1nn(C)c(C)c1S(=O)(=O)NC1CCCc2ccccc21` (configuration not stated) reads -10% (inactive); that for `O=C(Nc1ccc(-c2noc(CCc3ccccc3)n2)cc1)c1ccco1`, 6.6% (inactive).

In the case of `OC(COCC1COc2ccccc2O1)CN1CCN(c2ccccn2)CC1` (configuration not stated), the cytotoxicity is 6.2% (inactive).

For the compound `CC1CCCCN1S(=O)(=O)c1ccc(NC(=O)c2cccs2)cc1` (configuration not stated), the cytotoxicity is 52.1% (active).

For `CN(Cc1ccccc1)Cc1nc2c(c(=O)n(C)c(=O)n2C)n1Cc1ccc(F)cc1`, the cytotoxicity was -29.4% (inactive). The figure for `CC(=O)c1cc(-c2ccccc2)n(CCC(=O)NCc2cccs2)c1C` is -24% (inactive); for `Cn1c(NCCCN2CCOCC2)nc2c1c(=O)n(Cc1ccc(Cl)c(Cl)c1)c(=O)n2C` it is 44% (inactive). `CCSc1nnc(NC(=O)CSc2nccn2-c2cc(C)cc(C)c2)s1`: the cytotoxicity was -2.2% (inactive). With `O=C(CSc1nnc(-c2cccs2)o1)N1CCOCC1`, the cytotoxicity was -10.3% (inactive). The figure for `O=C(CSc1nnc(CNC(=O)c2cccs2)o1)NC1CCCCC1` is -2.7% (inactive). With `Cc1cc2c(c(=O)n1CCN(C)C)C(c1ccncc1)C(C#N)=C(N)O2` (configuration not stated), the cytotoxicity was 13.1% (inactive). The result for `COc1ccc(-c2cc(-c3cccs3)c(C#N)c(SCC(=O)NCc3ccco3)n2)cc1` reads 52% (active). The figure for `Brc1ccc2[nH]ncc2c1` is -5.6% (inactive); for `COC(=O)c1c(NC(=O)CN2CCCC(C)C2)c2c(C)cccc2n1C` (configuration not stated) it is -3.9% (inactive). The figure for `CCNC(=O)C1CC(=O)N(Cc2ccc3c(c2)OCO3)C(=Nc2ccc(F)cc2)S1` (configuration not stated) is 50.6% (active). As for `Nc1ccc(-c2cc(N)n(-c3ccccc3)n2)cc1`, the cytotoxicity was 14.8% (inactive). As to `N#Cc1nc(-c2ccc(F)cc2)oc1N1CCCC1`, the cytotoxicity is -7.6% (inactive). In the case of `COc1cc(S(=O)(=O)N2CCN3CCCC3C2)ccc1-n1cnnn1` (configuration not stated), the cytotoxicity is 5.7% (inactive). In the case of `c1ccc(C2=Nn3c(nnc3-c3n[nH]c4c3CCC4)SC2)cc1`, the cytotoxicity was 8.7% (inactive).

For `CCCN(C#N)c1nc(NCC)nc(NC(C)C)n1`, the cytotoxicity was -11.1% (inactive).

As to `O=C(Cc1ccc2c(c1)OCCO2)c1c(O)cc(O)cc1O`, the cytotoxicity was 60.9% (active). The result for `CNc1ccccc1-c1nc2ccccc2n(C)c1=O` reads 56.7% (active). For `CCCN(CCC)S(=O)(=O)c1ccc(C(=O)Nc2nnc(-c3cccc(OC)c3)o2)cc1`, the cytotoxicity is 66.4% (active).

As to `COc1ccc2nc(SCC(=O)NC(C)C)[nH]c2c1`, the cytotoxicity is -13.4% (inactive).

`Cc1ccc(NC(=O)Cn2c(C)cc(C)c(C#N)c2=O)c(Cl)c1`: the cytotoxicity was -6.5% (inactive). For the compound `O=C(CSc1ncc(-c2ccc(F)cc2)n1Cc1ccco1)Nc1ccc2c(c1)OCO2`, the cytotoxicity is 72.6% (active).

Take `O=C(c1cc2nc(-c3ccco3)cc(C(F)(F)F)n2n1)N1CCCc2ccccc21`: the cytotoxicity was -11.2% (inactive). Consider `O=c1c2ccccc2nc(SCc2cc(F)cc3c2OCOC3)n1Cc1ccco1`, for which the cytotoxicity was -2.2% (inactive).

Regarding `Cc1cccc2cc(C#N)c(SCC(=O)N3CC(=O)Nc4ccccc43)nc12`, the cytotoxicity is 53.4% (active). `COC(=O)c1ccc(COC(=O)c2ccc(-n3cnnn3)cc2)o1`: the cytotoxicity was -1.9% (inactive). As for `CCOc1ccc(-n2nnnc2SCC(=O)c2ccccc2)cc1`, the cytotoxicity was 59.8% (active). With `CC(C)c1nnc(NC(=O)c2c(O)c3cccc4c3n(c2=O)CCC4)s1`, the cytotoxicity was 46.3% (inactive). In the case of `CCOc1cc2c(C#N)c(N3CCOCC3)nc(N)c2c(N)n1`, the cytotoxicity is 23% (inactive). The result for `CC(C)C1Cc2c(sc3c2c(=O)n(Cc2ccccc2)c2nncn32)CO1` (configuration not stated) reads 7.1% (inactive); that for `CCC(=O)Nc1c2c(nn1-c1ccc(C)cc1C)CSC2`, -2.4% (inactive). The result for `Nc1nc2nccc(-c3ccc(Cl)cc3)n2n1` reads 3.6% (inactive). As for `O=C1CN(C(=O)COC(=O)COc2ccc3c(c2)CCC3)c2ccccc2N1`, the cytotoxicity is 2.9% (inactive). With `Fc1cccc2sc(Nc3nnc(-c4ccco4)o3)nc12`, the cytotoxicity is 53.7% (active).

For `CC(=O)NC1CC2CCCC(C1)N2S(=O)(=O)c1ccccc1` (configuration not stated), the cytotoxicity is -17.7% (inactive).

In the case of `CCOC(=O)N1CCN(C(=O)CSc2nnc(-c3ccc(C(C)(C)C)cc3)o2)CC1`, the cytotoxicity is 2.6% (inactive). `CCCCC(CC)C(=O)Nc1ccccc1C(=O)NC(C)C` (configuration not stated): the cytotoxicity was 6.3% (inactive).

`CC(NS(=O)(=O)c1ccc(Br)cc1)C(c1cccs1)N1CCN(C)CC1` (configuration not stated): the cytotoxicity is -8.4% (inactive). As for `COc1ccc(NC(=O)c2cc(-c3ccccc3OC)on2)cc1`, the cytotoxicity is 54.3% (active). As to `COc1ccc2nc(NC(=O)Cc3ccc(OC)c(S(=O)(=O)N4CCOCC4)c3)sc2c1`, the cytotoxicity was 13.1% (inactive). For the compound `CCOC(=O)C1=C(CSc2nc(C)cc(C)c2C#N)OC(N)=C(C#N)C1c1cccs1` (configuration not stated), the cytotoxicity was -28.5% (inactive). The figure for `CCCCCn1c(=NC(C)=O)c(C#N)cc2c(=O)n3ccccc3nc21` is 8.8% (inactive); for `COc1nc(Oc2ccc(C(=O)OCC(N)=O)cc2)nc(N(C)C)n1` it is 3.8% (inactive). In the case of `Cc1nc2ccccc2nc1CSc1nncs1`, the cytotoxicity is 3.3% (inactive).

Regarding `CC1CCN(C(=O)CNC(=O)Cn2ccc3ccccc3c2=O)CC1`, the cytotoxicity is -13.9% (inactive).

Take `COCCn1c(SCC(=O)OCc2ccccc2)nc2c1c(=O)[nH]c(=O)n2C`: the cytotoxicity is -3.3% (inactive).

In the case of `CCCC(=O)Nc1ccccc1-c1nnn(CC(=O)Nc2ccc(OC)cc2)n1`, the cytotoxicity was -30.9% (inactive).

As for `Cc1ccccc1C(=O)Nc1nnc(-c2ccc(F)cc2)o1`, the cytotoxicity is 18.7% (inactive).

Take `Fc1cccc(CSc2ncnc3c2oc2ccccc23)c1`: the cytotoxicity is 12.4% (inactive). The result for `O=C(O)CSc1ncn[nH]1` reads 1% (inactive); that for `CCOC(=O)CC(=O)Nc1nc2ccccc2s1`, 1.7% (inactive); that for `O=C(O)C1CCCCC1C(=O)Nc1ccc2c(c1)CCC2` (configuration not stated), -13.4% (inactive).

`COc1cccc(CNc2nc3ccccc3n2CCN2CCCCC2)c1`: the cytotoxicity is 11.1% (inactive). The figure for `COc1cccc(-n2c(CNC(=O)OC(C)(C)C)n[nH]c2=S)c1` is 2.9% (inactive). For `CCCCS(=O)(=O)C(=C1Nc2ccccc2N1)S(=O)(=O)CCCC`, the cytotoxicity is -0.6% (inactive). The figure for `CCOC(=O)CNS(=O)(=O)CCN1C(=O)c2ccccc2C1=O` is -14.2% (inactive). The result for `COc1ccc(C2CC(c3c(O)cc(C)oc3=O)=NCCS2)c(OC)c1` (configuration not stated) reads 71.1% (active); that for `CCCCCSc1nc(N2CCOCC2)c2c(c1C#N)CC(C)(C)OC2`, 1.7% (inactive); that for `C=CCn1c(-c2cc(OC)c(OC)c(OC)c2)n[nH]c1=S`, -1.6% (inactive). Take `Nc1ccc(N2CCCCC2)cc1N1CCCCC1`: the cytotoxicity is 37% (inactive). As for `COc1nc(Nc2cccc(C(F)(F)F)c2)nc(OC)n1`, the cytotoxicity was -28.1% (inactive).

Regarding `Oc1ccc2ccccc2c1/C=N/n1cnnc1`, the cytotoxicity is 10.5% (inactive). On to `CCn1c(=O)n(CC(=O)Nc2cccc(OC)c2)c(=O)c2ccccc21`, for which the cytotoxicity was -12.1% (inactive). Take `N#Cc1c(NCCO)nc(NCc2ccccc2)c2c1CCN(Cc1ccccc1)C2`: the cytotoxicity is 34.2% (inactive). In the case of `CCOC(=O)c1c(C)oc2c1cc(O)c1ccccc12`, the cytotoxicity is 15.4% (inactive). On to `COc1ccc(CNC(=O)C2CCN(S(=O)(=O)c3cccc4cccnc34)CC2)cc1`, for which the cytotoxicity was 2% (inactive). On to `CCOC(=O)Cc1nnc(NC(=O)Nc2ccccc2)s1`, for which the cytotoxicity is 5% (inactive). As to `COC(=O)c1c(NC(=O)c2ccc(Br)s2)sc2c1CCC2`, the cytotoxicity was 53.5% (active). The result for `O=C(O)c1c(-c2ccccc2)c2oc3ccccc3c2[nH]c1=O` reads 89.7% (active). As to `COc1ccc(C(=O)Oc2ccc3c(c2)OCO3)cc1OC`, the cytotoxicity is -13.3% (inactive).

`Cn1c(N2CCN(c3ccccn3)CC2)nc2c1c(=O)n(Cc1ccc(Cl)cc1)c(=O)n2C`: the cytotoxicity is 66.4% (active).

`CCN(CC)CCNC(=O)c1ccc2c(c1)ncn2C1CCCCC1`: the cytotoxicity is 0.5% (inactive). As for `Cc1csc(NC(=O)C2CCC(C)(C(=O)O)C2(C)C)n1` (configuration not stated), the cytotoxicity was -12.1% (inactive). In the case of `COc1ccccc1-c1cc(C(=O)NCc2ccc(Cl)cc2)no1`, the cytotoxicity was -15.3% (inactive). `COc1ccc(NC(=O)c2cc(-c3cc(C)cc(C)c3O)n[nH]2)cc1Cl`: the cytotoxicity was 59.6% (active). In the case of `CCN(CC)S(=O)(=O)c1cccc(C(=O)Nc2nncs2)c1`, the cytotoxicity is -14.1% (inactive). The figure for `Cc1cccc(OCc2nnc(SCC(=O)N(C(C)C)C(C)C)n2Cc2ccco2)c1C` is -16% (inactive); for `O=C(CSc1nnnn1C1CCCC1)N1CCN(C(=O)c2ccco2)CC1` it is -11.8% (inactive); for `CN(C)c1ccc(S(=O)(=O)c2ccc(Cl)cc2)cc1` it is 1% (inactive). The figure for `CCCn1c(=O)c(C(=O)NCc2ccccn2)c(O)c2ccccc21` is -12.9% (inactive); for `CCOC(=O)c1c(C)oc2c1c(C=NC1CCS(=O)(=O)C1)c(O)c1ccccc12` (configuration not stated) it is 28.9% (inactive). As to `CCOc1ccc(C2CC(=O)NC(SCC(=O)OC)=C2C#N)cc1` (configuration not stated), the cytotoxicity was 5.6% (inactive). The result for `Nc1nnc(SCc2ccc(F)cc2)s1` reads -16.7% (inactive). Turning to `CCCCCn1c(SCCN2CCOCC2)nc2c1c(=O)[nH]c(=O)n2C`, the cytotoxicity is 5.5% (inactive).
